“And” between values parts separate entries of the source, which are not always exact repeats. Equal values may be shown once. Results filed as inconclusive are left out. Where a structure was tested more than once in an assay, its records may differ in their call. The source made the active and inactive calls. Rule for the calls: active = hit-call score of the fitted dose curve at least 0.9, where 1 is the maximum; inconclusive = response in the unintended direction; inactive = score below 0.9.

Sequence of Nuclear receptor subfamily 4 group A member 2 (Homo sapiens) (P43354 whole entry, looked up): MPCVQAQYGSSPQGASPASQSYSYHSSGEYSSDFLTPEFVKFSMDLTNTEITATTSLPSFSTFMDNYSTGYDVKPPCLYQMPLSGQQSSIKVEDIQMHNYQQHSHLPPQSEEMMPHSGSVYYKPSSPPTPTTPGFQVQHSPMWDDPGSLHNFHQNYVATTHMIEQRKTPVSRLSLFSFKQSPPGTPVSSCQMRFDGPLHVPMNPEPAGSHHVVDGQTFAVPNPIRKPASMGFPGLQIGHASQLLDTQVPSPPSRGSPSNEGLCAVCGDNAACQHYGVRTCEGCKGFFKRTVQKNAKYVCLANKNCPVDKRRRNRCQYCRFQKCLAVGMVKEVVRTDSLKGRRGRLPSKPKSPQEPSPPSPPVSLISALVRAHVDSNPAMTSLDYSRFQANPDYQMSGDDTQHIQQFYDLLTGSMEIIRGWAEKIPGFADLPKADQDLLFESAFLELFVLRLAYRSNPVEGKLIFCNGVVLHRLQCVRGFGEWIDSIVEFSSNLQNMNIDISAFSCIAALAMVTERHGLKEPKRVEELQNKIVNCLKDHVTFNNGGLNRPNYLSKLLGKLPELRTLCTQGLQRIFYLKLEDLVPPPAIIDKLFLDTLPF

For the experiment, the target named is Nuclear receptor subfamily 4 group A member 2 (Homo sapiens) (UniProt P43354). As to the kind of experiment: ATG_NURR1_TRANS: Attagene TRANS-FACTORIAL HepG2 Assay for human Nuclear Receptor Related Protein 1 (NURR1) (AID 2282985). As to conditions: HepG2 Attagene TRANS reporter, mRNA readout. How it is done:
ATG_TRANS is a cell-based, multiplexed-readout assay that uses HepG2, a human liver cell line, with measurements taken at 24 hours after chemical dosing in a 24-well plate.ATG_NURR1_TRANS is one of 30 assay component(s) measured or calculated from the ATG_TRANS assay. It is designed to make measurements of mRNA induction, a form of inducible reporter, as detected with fluorescence intensity signals by Reverse transcription polymerase chain reaction (RT-PCR) and Capillary electrophoresis technology.Data from the assay component ATG_NURR1_TRANS was analyzed into 1 assay endpoint. This assay endpoint, ATG_NURR1_TRANS, was analyzed in the positive analysis fitting direction relative to DMSO as the negative control and baseline of activity. Using a type of inducible reporter, measures of mRNA for gain-of-signal activity can be used to understand the reporter gene at the transcription factor-level as they relate to the gene NR4A2. Furthermore, this assay endpoint can be referred to as a primary readout, because this assay has produced multiple assay endpoints where this one serves a reporter gene function. To generalize the intended target to other relatable targets, this assay endpoint is annotated to the nuclear receptor intended target family, where the subfamily is orphan.
Human liver HepG2 cells are transiently transfected with multiple reporter transcription units (MRTUs) in 6-well plates using FuGene 6 reagent (Roche; 3 ml FuGene/1 mg DNA). The MRTU constructs are regulated by a cis-regulating element (promoter). […] A major difference between the CIS and TRANS system is that in CIS activities of endogenous TFs are measured, whereas the TRANS assay evaluates changes in activities of exogenous, chimeric NR-Gal4 proteins. […] At the end of 24 hour incubation, total RNA was isolated using TriZol reagent (Invitrogen). The isolated RNA is then reverse-transcribed using oligo(dT) primer and Mo-MLV reverse transcriptase (Invitrogen) with DNAse I (Ambion) treatment for 30 min. The one-tenth of the produced cDNA was amplified by PCR using Taq DNA polymerase (Invitrogen) and two reporter sequence-specific primers. The PCR products were fluorescently labeled by primer extension with 6-arboxyfluorescein (6-FAM) 5'-labeled reporter sequence-specific primer (2 min at 95 C, 20 s at 68 C and 10 min at 72 C) and these products were digested with 5U of HpaI (New England Biolabs) for 2h at 37 C. The fragments were purified using Qiaquick PCR columns (Qiagen), analyzed on an ABI 3130xL genetic analyzer (Applied Biosystems) with peak positions identified by using a set of X-rhodamine (ROX)-labeled MapMarker1000 molecular weight standards (BioVentures). The raw capillary electrophoresis data was processed using Attagraph software (Attagene).
With `FC(F)(F)N1C(F)(F)C(F)(F)OC(F)(F)C1(F)F`, the outcome was inactive.
Same read-out and setting: the value for `NS(=O)(=O)O` was “inactive”.
Broadly, the AC50 is the concentration at which the activity in the assay is half-maximal. Take `CCOC(=O)CN[C@@H](C(=O)N1CC[C@H]1C(=O)NCc1ccc(/C(N)=N/O)cc1)C1CCCCC1`: the AC50 is 3.99 µM (active).
Regarding `Brc1ccc(Oc2ccc(Br)cc2Br)cc1`, the compound was classed as inactive.
For the compound `Nc1cc(Cl)c(-c2cc(Cl)c(N)cc2Cl)cc1Cl`, the outcome was inactive.
In the case of `CCOC(=O)c1nc(C(Cl)(Cl)Cl)n(-c2ccc(Cl)cc2Cl)n1`, the half-maximal activity concentration (AC50) is 66 µM (active).
Consider `CCC1CO1` (stereo not given), for which the outcome was inactive.
On to `CN(CCO)S(=O)(=O)C(F)(F)C(F)(F)C(F)(F)C(F)(F)C(F)(F)C(F)(F)C(F)(F)C(F)(F)F`, for which the call was inactive.
Same read-out and setting: the value for `COc1cc(OC)nc(NC(=O)NS(=O)(=O)Nc2ccccc2C(=O)N(C)C)n1` was “inactive”.
Still for that read-out and setting: the result for `CC1=CC(=O)c2ccccc2C1=O` reads “inactive”; that for `NNc1nc(-c2ccc([N+](=O)[O-])cc2)cs1`, “inactive”.
As to `FC(F)(F)C(F)(F)C(F)(F)Br`, the result was inactive.
In the case of `CCO[Si](C)(C)OCC`, the outcome was inactive.
In the case of `Cc1ccc(C)c(S(=O)(=O)O)c1`, the outcome was inactive.
Regarding `O=CC(F)(F)C(F)(F)C(F)(F)C(F)F`, the outcome was inactive.
With `O=CC(F)(F)C(F)(F)C(F)(F)F`, the result was inactive.
Regarding `CCCCCCCCCCCC`, the call was inactive.
With `CCOC=C(C(=O)OCC)C(=O)OCC`, the call was inactive.
Consider `c1ccc(CNc2ncnc3c2ncn3C2CCCCO2)cc1` (stereo not given), for which the outcome was inactive.
Take `C=CC(=C)CC/C=C(\C)CCC=C(C)C`: the outcome was inactive.
Turning to `CC(C)(c1ccc(Oc2ccc(N)cc2)cc1)c1ccc(Oc2ccc(N)cc2)cc1`, the half-maximal activity concentration (AC50) was 7.23 µM (active).
For `C[N+](C)(CCCNS(=O)(=O)CCC(F)(F)C(F)(F)C(F)(F)C(F)(F)C(F)(F)C(F)(F)F)CC(=O)[O-]`, the compound was called inactive.
For `Cc1ccc2ccc3ccc(C)cc3c2c1`, the result was inactive.
As for `Cc1ccc(S(=O)(=O)O)cc1`, the result was inactive.
Turning to `CCCCCCCCCCCCCC[n+]1ccccc1`, the AC50 is 9.84 µM (active).
Consider `O=S(=O)(O)C(F)(F)C(F)(F)C(F)(F)C(F)(F)C(F)(F)C(F)(F)C(F)(F)C(F)(F)C(F)(F)C(F)(F)F`, for which the call was inactive.
With `C=CC(=O)OCCN(CC)CC`, the call was inactive.
On to `Oc1cccc2c(O)cccc12`, for which the compound was called inactive.
For `Oc1cc2ccccc2cc1O`, the call was inactive.
For `O=C(NO)c1ccccc1`, the AC50 is 57.6 µM (active) and 40.3 µM (active) and 58 µM (active); the compound was called inactive.
Consider `FC1(F)C=CC(F)(F)C1(F)F`, for which the compound was called inactive.
For the compound `O=C(Nc1ccc(Cl)c(Cl)c1)c1cc(Cl)cc(Cl)c1O`, the outcome was inactive.
`COc1cccc(O)c1`: the outcome was inactive.
On to `O=P(O)(O)CCC(F)(F)C(F)(F)C(F)(F)C(F)(F)C(F)(F)C(F)(F)C(F)(F)C(F)(F)F`, for which the compound was classed as inactive.
Consider `C[C@]12CC[C@@H]3c4ccc(O)cc4CC[C@H]3[C@@H]1C[C@@H](O)[C@@H]2O`, for which the compound was classed as inactive.
As to `COc1ccccc1NC(=O)c1cc2ccccc2cc1O`, the call was inactive.
On the same count and under the same terms, the result for `CC(C)(C)c1ccc(O)c(O)c1` reads “inactive”.
For the compound `c1cnc2c(c1)ccc1cccnc12`, the outcome was inactive.
Consider `C=CC(C)(CCC=C(C)C)OC(C)=O` (stereo not given), for which the compound was classed as inactive.
